# The campaign covered roughly 360,000 compounds. About 830 (0.23%) were called active.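 The calls were made as follows: active = mean luciferase reporter signal, scaled so untreated is 0 and the glycosylation-blocking control 100, at or above a set limit in every replicate; inconclusive = mean reaches the limit but not every replicate does; inactive = mean below the limit.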 Many of the other results were omitted from the sample, so actives are more common in it than they were.
# Assay: D54 reporter luminescence gain compounds – D54 ERlucT cells, set 2, N-linked glycosylation inhibitor project, primary screen (AID 588692);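 also: luciferase carries N-glycosylation sites so blocking glycosylation raises the light; 0% = median of neutral control wells and 100% = median of 100 nM tunicamycin wells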
# Conditions: D54 ERlucT glycosylation luciferase reporter, 24 h; at 12.5 µM; stronger effect = higher value; percent of 100 nM tunicamycin response
row,Compound,reporter increase
1,O=C(NCC1CCCO1)C(C(=O)c1ccccc1)n1cc(Cl)ccc1=O (stereo not given),1.12% (inactive)
2,Fc1ccc2nc(-c3ccccc3)nc(SCc3nnc(-c4ccccc4)o3)c2c1,-4.84% (inactive)
3,COc1cc(N/C=C2\CC(=O)NC(C)=C2C#N)cc(OC)c1OC,0.911% (inactive)
4,O=C(CN1C(=O)NC2(CCc3ccccc32)C1=O)NC1CCCCC1 (stereo not given),3.09% (inactive)
5,C=CCn1c(SCc2c(C)noc2C)nc2sc3c(c2c1=O)CCC(C)C3 (stereo not given),27.8% (active)
6,CCN(CC)C(=O)CSc1nnc(-c2cnccn2)n1-c1ccc(C)cc1,1.32% (inactive)
7,Cc1cc(F)ccc1N1CCC(N2CCN(C)C(CCO)C2)CC1 (stereo not given),-1.14% (inactive)
8,CC[C@H]1OC(=O)[C@H](C)[C@@H](O[C@H]2C[C@@](C)(OC)[C@@H](O)[C@H](C)O2)[C@H](C)[C@@H](O[C@@H]2O[C@H](C)C[C@H](N(C)C)[C@H]2O)[C@](C)(O)C[C@@H](C)[C@@H]2N[C@@H](COCCOC)O[C@H]([C@H]2C)[C@]1(C)O,0.0685% (inactive)
9,O=C(CCl)Nc1ccc(Sc2ccc(NC(=O)CCl)cc2)cc1,41% (active)
10,Nc1ccc(C(=O)Nc2ccccc2N)cc1,69.6% (active)
11,CC(C)(C)N1C(=O)[C@H]2[C@@H](c3ccc(Br)cc3)N3C(=O)N(c4cccc(Cl)c4)C(=O)[C@@]3(C)[C@H]2C1=O,-3.13% (inactive)
12,COc1ccc(-c2c(C#N)cnc(C)c2C)c(O)c1OC,1.16% (inactive)
13,COCCNc1ncnc2c1ncn2[C@H]1CN(Cc2ccc(OC)cc2)C[C@@H](CO)O1,0.218% (inactive)
14,O=C(N/N=C\c1cccc(Br)c1)c1ccccc1-n1cccc1,0.034% (inactive)
15,C[C@@H]1CN([C@@H](C)CO)C(=O)c2cc(Br)cnc2O[C@@H]1CN(C)C(=O)C1CCCCC1,-0.264% (inactive)
16,CNC(=O)c1cccc2nc3ccccc3nc12,39.1% (active)
17,CSc1ncnc2c1ncn2CCCNCc1ccco1,-1.13% (inactive)
18,NC(=O)CC(NC(=O)Cc1ccc(Br)cc1)c1ccc(NC2CC3CCC2C3)c([N+](=O)[O-])c1 (stereo not given),43% (active)
19,O=C(Nc1ccccc1F)c1ccc(S(=O)(=O)N2CCCCCC2)cc1,-0.684% (inactive)
20,Cc1cc(C(=O)NC2CC(C)(C)Cc3c2cnn3-c2ccccc2)n[nH]1 (stereo not given),-9.34% (inactive)
21,Cc1ccc(OCC(=O)Nc2ccc(N3CCN(C(=O)c4ccco4)CC3)cc2)c(C)c1,-5.46% (inactive)
22,C=CCN(CC=C)S(=O)(=O)c1ccc(C(=O)Nc2nc3c(s2)CCc2ccccc2-3)cc1,55.6% (active)
23,CCOc1ccc2c(=O)c(-c3ccc4c(c3)OCCCO4)c(C)oc2c1,-1.81% (inactive)
24,Cn1c(CCN2CCN(c3ccccn3)CC2)nc2cc(NS(=O)(=O)c3ccc(F)cc3)ccc21,-5.5% (inactive)
25,O=C(Nc1ccc(N2CCCC2=O)cc1)c1cncc(Br)c1,-9.16% (inactive)
26,Cc1ccc2nc(SCc3nnc(-c4ccccc4[N+](=O)[O-])o3)c(C#N)cc2c1,35.7% (active)
27,CCCn1nc(C(=O)Nc2ccc3nc(C)sc3c2)c2ccccc2c1=O,-5.69% (inactive)

row,Compound,reporter increase
1,CSc1cc(C)n(-c2ccccc2C)c(=S)c1C(C)=O,-0.347% (inactive)
2,Cc1ccc(Nc2nc(CSc3nnc(-c4ccncc4)n3-c3ccccc3C)cs2)cc1,-2.15% (inactive)
3,O=C(O)CSCC(=O)Nc1ccc(C(F)(F)F)cc1,1.33% (inactive)
4,CC(=O)NCC(=O)N(Cc1ccco1)C1(C(=O)NC2CCCC2)CCCCC1,-0.741% (inactive)
5,Cc1ccc(F)c(S(=O)(=O)NC(=O)C2(C)CCN2C(=O)CCc2cccs2)c1 (stereo not given),2.26% (inactive)
6,O=C(NCCCn1ccnc1)c1cc(Br)c(Br)s1,-1.37% (inactive)
7,COc1ccc(C2=Nn3c(nnc3-c3ccccc3OC)SC2)cc1OC1CCCC1,33.9% (active)
8,CC(C)OCCCNC(=S)N1CCC(C(=O)c2ccc3c(c2)OCCO3)CC1,-1.26% (inactive)
9,Cc1cccn2cc(-c3cccc(S(=O)(=O)N4CCCCC4)c3)nc12,-0.565% (inactive)
10,O=C(OC(C(=O)NC1CCCC1)c1ccc(F)cc1)c1ccno1 (stereo not given),3.11% (inactive)
11,COc1ccc(OC)c2[nH]c(=O)c(CCNC(=O)C(=O)c3c[nH]c4ccccc34)cc12,-0.931% (inactive)
12,COCCCn1c(SCC(=O)Nc2oc(C)c3c(C)n[nH]c(=O)c23)nc2sc3c(c2c1=O)CCC3,4.94% (inactive)
13,O=C(Cn1cnc2ccccc21)Nc1ccccc1-c1ccccc1,0.271% (inactive)
14,Cc1ccc(C(=O)Nc2ccc3c(c2)OCCO3)cc1S(=O)(=O)N1CCOCC1,-2.07% (inactive)
15,O=C(NCCCn1ccnc1)c1cc(-c2ccccc2)on1,86.5% (active)
16,Cc1cccc(C(=O)Nc2ccc(C(=O)/C=C/c3cccs3)cc2)c1,-1.77% (inactive)
17,COc1ccc(-c2coc3c(C(=O)NC(C)C)cccc23)c(C)c1,-2.53% (inactive)
18,CN(CC1CCCO1)S(=O)(=O)c1ccc(C(=O)Nc2ccc([N+](=O)[O-])cc2)cc1 (stereo not given),-5.35% (inactive)
19,CN(NC(=O)C1CC(=O)N(c2ccccc2)C1)C1=NS(=O)(=O)c2ccccc21 (stereo not given),1.73% (inactive)
20,CC(C)C[C@H](NC(=O)NCCc1ccc(Cl)cc1)C(=O)O,0.0345% (inactive)
21,C[C@@H]1C[C@@H]2O[C@H]2/C=C\C=C\C(=O)Cc2c(Cl)c(O)cc(O)c2C(=O)O1,-14.3% (inactive)
22,Cc1ccc(C)c(NC(=O)C2Cc3ccccc3CN2C(=O)OCc2ccccc2)c1 (stereo not given),-1.83% (inactive)
23,CC(=O)c1ccc(S(=O)(=O)NC2CC(=O)N(c3ccc4c(c3)OCCO4)C2)cc1 (stereo not given),0.667% (inactive)
24,Cc1cc(O)ccc1-c1cc(C(=O)NCc2cc(C(F)(F)F)cc(C(F)(F)F)c2)[nH]n1,1.18% (inactive)
25,Cn1c(=O)[nH]c2c(c(C(=O)O)nn2C)c1=O,-0.816% (inactive)
26,OC[C@@H]1CN(Cc2ccc3c(c2)OCO3)C[C@H](n2cnc3c(NCc4ccco4)ncnc32)O1,-0.219% (inactive)
27,CC(NCc1cccs1)C(=O)Nc1cc(Cl)cc(Cl)c1 (stereo not given),0.0655% (inactive)

row,Compound,reporter increase
1,CCn1nc(C(=O)NNC(=O)C2CSC3(C)CCC(=O)N23)c2ccccc2c1=O (stereo not given),-0.092% (inactive)
2,N#Cc1ccc(C2=CC(=O)C[C@H](c3ccc(Cl)cc3)C2)cc1,1.89% (inactive)
3,Cc1ccc(C(=O)NCC(c2cccs2)N(C)C)cc1S(=O)(=O)N1CCOCC1 (stereo not given),0.45% (inactive)
4,CC1(C)Cc2c(cnn2-c2cccc(F)c2)C(NC(=O)c2cc[n+]([O-])cc2)C1 (stereo not given),1.53% (inactive)
5,C=CCn1c(SCC(=O)NCC2CCCO2)nc2sc(C)c(C)c2c1=O (stereo not given),-1.1% (inactive)
6,CC12CN(Cc3ccccc3)CC(C)(CN(Cc3ccccc3)C1)C2=NO,-0.263% (inactive)
7,Cn1c(=O)n(C)c2cc(NS(=O)(=O)c3ccc(F)cc3)ccc21,27.7% (active)
8,O=C1[C@H]2[C@@H](c3ccc(Cl)cc3)N3C(=O)N(c4cccc(F)c4)C(=O)[C@@]3(Cc3ccccc3)[C@H]2C(=O)N1C1CCCCC1,-1.72% (inactive)
9,C=CCN1C(=O)c2ccc(C(=O)N3CCC(C(=O)OCC)CC3)cc2C1=O,0.619% (inactive)
10,O=C1[C@H]2[C@@H](c3ccc(F)cc3)N3C(=O)N(c4ccc(C(F)(F)F)cc4)C(=O)[C@@]3(Cc3ccccc3)[C@H]2C(=O)N1C1CCCCC1,-7.93% (inactive)
11,CN(C)C(=O)N=NC(=O)N(C)C,0.968% (inactive)
12,COc1ccc2[nH]c3c(c2c1)CCN1C(=O)C(CC(=O)NCCc2ccccn2)C[C@H](C(=O)N2CCOCC2)[C@@]31C (stereo not given in full),2.29% (inactive)
13,O=C(Nc1cccc(Cc2ccccc2)c1)Nc1ccc2nc([C@@H]3O[C@H](CO)[C@@H](O)[C@H](O)[C@H]3O)[nH]c2c1,0.008% (inactive)
14,Cc1cc(Cl)ccc1N1C(=O)CC(SCCC(=O)O)C1=O (stereo not given),1.84% (inactive)
15,O=C1CN(C(=O)COC(=O)C2CC(=O)N(Cc3ccco3)C2)c2ccccc2N1 (stereo not given),1.95% (inactive)
16,O=C(N/N=C/c1cccc(Br)c1)c1ccc(N2CCCC2=O)cc1,29.6% (active)
17,CC/C(=N\NC(=O)c1c(C)nc2ccccn12)c1ccc(Cl)cc1,-0.008% (inactive)
18,CC1CCCCN1CCCNc1ccc(C(CC(N)=O)NC(=O)c2ccccc2)cc1[N+](=O)[O-] (stereo not given),2.79% (inactive)
19,CCCNC(=O)C1(C)CCN(Cc2ccc(Cl)c(Cl)c2)C1 (stereo not given),0.635% (inactive)
20,Cc1cc2oc(=O)cc(CN(C)Cc3ccccc3)c2cc1Cl,0.116% (inactive)
21,O=C(/C=C/c1ccc(Cl)cc1)N1CCN(c2ccccc2[N+](=O)[O-])CC1,0.213% (inactive)
22,Cc1sc2ncnc(SCC(=O)Nc3ccc(CN4CCCC4)cc3)c2c1C,-0.51% (inactive)
23,COCCCNC(=O)c1cccc2c(-c3ccc(O)c(OC)c3)coc12,31.5% (active)
24,Cc1cc(C)c2nc(SCC(=O)N(C)C3CCS(=O)(=O)C3)cc(C)c2c1 (stereo not given),-2.35% (inactive)
25,COCCNC(=O)CN1C(=O)CSc2ncccc21,3.24% (inactive)
26,O=C(c1ccc(N2CCCC2=O)cc1)N1CCN(c2ccc(C(F)(F)F)cc2[N+](=O)[O-])CC1,-1.99% (inactive)

# Reference: PubChem BioAssay AID588692 (Broad Institute, 2011)
